Reference: PubChem BioAssay
Unmarked numbers belong to inactive results. How the calls were made is not given here.

Each compound was assayed against Pantothenate synthetase (Mycobacterium tuberculosis (strain ATCC 25618 / H37Rv)) (UniProt P9WIL5) (assay: Coupled enzyme confirmation of inhibitors against recombinant Mtb PanC (AID 375;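 further: 0% = full reaction with vehicle and 100% = no enzyme background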)). Details: coupled enzyme assay; at 10 µM, stronger effect = higher value.
Chain of Pantothenate synthetase (Mycobacterium tuberculosis (strain ATCC 25618 / H37Rv)) (P9WIL5 whole entry, looked up): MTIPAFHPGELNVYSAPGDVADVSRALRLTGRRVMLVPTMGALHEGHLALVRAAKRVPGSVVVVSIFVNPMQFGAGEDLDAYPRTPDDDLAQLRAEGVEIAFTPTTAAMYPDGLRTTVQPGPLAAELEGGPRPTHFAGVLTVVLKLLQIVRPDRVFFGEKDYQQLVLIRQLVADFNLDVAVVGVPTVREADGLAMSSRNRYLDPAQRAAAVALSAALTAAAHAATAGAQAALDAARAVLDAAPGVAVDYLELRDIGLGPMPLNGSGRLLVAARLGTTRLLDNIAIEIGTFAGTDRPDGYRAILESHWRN

SMILES | inhibition
CC(C)c1ccc(NC(=O)CCNS(=O)(=O)c2cccc3nonc23)cc1 | 0%
CCc1ccc(NS(=O)(=O)c2cccs2)cc1 | 0%
COc1ccc(C)cc1NC(=O)CCN1CCCC1 | 0%
C=CCn1c(SCC2=C(C(=O)OCC)C(C)NC(=O)N2)nnc1C1CCCCC1 (stereo not given) | 0%
O=C(O)CCC1(C(=O)O)OCCc2ccccc21 (stereo not given) | 8%
O=C(c1ccco1)N1CCN(C(=O)C2CCN(S(=O)(=O)c3cccc4nsnc34)CC2)CC1 | 10%
CCOc1ccc(CN2C(=O)c3ccccc3C2C(=O)NCc2cccnc2)cc1 (stereo not given) | 0%
[N-]=[N+]=CC(=O)CC(c1ccccc1)N1C(=O)c2ccccc2C1=O (stereo not given) | 0%
CSCSC1=C(C#N)C(c2ccc(Cl)cc2)C(C(C)=O)=C(C)N1 (stereo not given) | 0%
CC1Cc2ccccc2N1C(=O)CSc1nc2ccccc2n1CC(=O)N1CCOCC1 (stereo not given) | 0%
COc1cc(C2CC(=O)NC3=C2C(=O)CC(C)(C)C3)ccc1O (stereo not given) | 0%
O=C(c1cc2ccccc2oc1=O)N1CCSC1c1ccco1 (stereo not given) | 8%
CCNC(=O)Cn1cnc2c1c(=O)n(C)c(=O)n2C | 0%
CC(C)CCNC(=O)NC(=O)CN1C(=O)NC2(CCCCC2)C1=O | 2%
O=c1[nH]c2ccc(Br)cc2c(-c2ccccc2)c1N1CCOCC1 | 1%
Cc1cc(C(=O)CSCCCn2c(=O)[nH]c3ccccc32)c(C)n1C | 2%
Cc1oc2c(CN3CCOCC3)c(O)ccc2c(=O)c1-c1ccc(Br)cc1 | 0%
COc1ccc(C(=O)N2CCSC2=S)cc1OC | 0%
O=C(Nc1cnn(C23CC4CC(CC(C4)C2)C3)c1)c1cnn2c(C(F)(F)F)cc(-c3ccco3)nc12 | 0%
COCCNC(=O)c1c(N)n(/N=C/c2cccs2)c2nc3ccccc3nc12 | 0%

SMILES | inhibition
CCN(CC)C(=O)c1sc2nc(-c3cccs3)cc(-c3cccs3)c2c1N | 0%
Cc1ccc(NS(=O)(=O)c2cn(C)cn2)cc1 | 5%
O=C(C1CCN(C2CC(=O)N(c3ccc(F)cc3)C2=O)CC1)N1CCOCC1 (stereo not given) | 0%
CC1(C)NC(=O)N(CCOc2cccc(Cl)c2Cl)C1=O | 0%
C[C@H](NC(=O)NCc1cccs1)C(=O)O | 0%
CCOc1ccccc1CNC(=O)CCN1C(=O)COc2ccccc21 | 0%
COC(=O)CN1C(=O)C2(C(C#N)=C(N)Oc3c2c(C)nn3-c2ccccc2)c2ccccc21 (stereo not given) | 3%
CCOc1ccc(N(CC(=O)NC2CCCCC2)S(=O)(=O)c2c(C)noc2C)cc1 | 0%
COC(=O)c1[nH]c2ccc(C)cc2c1NC(=O)CN1CCC(C)CC1 | 0%
O=C(NC1=NCCS1)c1ccc2c(c1)C(=O)N(Cc1ccco1)C2=O | 0%
Cn1c(=O)c2nc(Cl)n(Cc3ccc(Cl)cc3Cl)c2n(C)c1=O | 6%
CCN(CC)CCCNC(=O)c1cn(C)c2ccc(S(=O)(=O)N(C)C)cc2c1=O | 10%
CCOC(=O)c1sc(NC(=O)CSc2nnc(-c3ccc(OC)cc3)n2CCOC)nc1C | 6%
Cc1cc(C)c(OCC(=O)Nc2ccc3c(c2)OCO3)cc1C | 2%
CN(C)CCCN1c2ccccc2Sc2ccc(Cl)cc21 | 0%
COc1ccc(OC)c(NC(=O)CCNS(=O)(=O)c2cccs2)c1 | 0%
CC(C)C(C(=O)Nc1ccc2c(c1)OCO2)N1C(=O)c2ccccc2C1=O (stereo not given) | 0%
C=CCOc1ccc(/C(CC)=N/O)c(OC)c1 | 0%
CCOC(=O)CC1=C(C(=O)OCC)C(c2ccc(C)o2)C(C#N)=C(N)O1 (stereo not given) | 0%
Cc1ccccc1-n1c(Cn2c(=O)sc3ccccc32)nnc1SCC(=O)N1CCCC1 | 8%
